Records with an inconclusive call do not appear. Activity calls are given as the source filed them. Calls follow the shape of the dose curve; as a rule, active = well fitted curve in the direction sought with a large enough effect; inconclusive = small, poorly fitted or top-dose-only effect, or another doubt; inactive = no such curve, though single readings can be large; an effect the other way counts as inactive or inconclusive.

These results are taken from PubChem BioAssay (NCATS).

Experiment [1] can be described thus: NS1 protein of Zika virus - qHTS assay to identify small molecule inhibitors in human HEK 293 cells (AID 1347053). Also: series mostly up to about 46 µM; nearly all actives have a fitted effect of over 55% in size. An outline of the steps: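 HEK 293 cells pretreated with compound for 1 h, then infected with ZIKV MR766 (MOI 0.5) for 24 h at 37 C. NS1 detected by TR-FRET with two anti-NS1 antibodies; normalized to uninfected (0%) and infected (100%) wells.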
On the technique in general: In qHTS, concentration-response curves come from the screen itself.

Experiment [2] is described as follows: qHTS of pediatric cancer cell lines to identify multiple opportunities for drug repurposing: Primary screen for TC32 cells (AID 1347089). Also: nearly all actives have a fitted effect of over 60% in size. Put shortly: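 In the primary qHTS, MIPE compounds were tested at 11 concentrations (0.78 nM to 46 µM) and NPC compounds at 8 (0.59 nM to 46 µM) on TC32 cells for 48 h. CellTiter-Glo luminescence gave viability.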
The nature of experiment [3]: qHTS of pediatric cancer cell lines to identify multiple opportunities for drug repurposing: Primary screen for SJ-GBM2 cells (AID 1347091). Also: potency is read from the fitted curve at half-maximal effect. An outline of the steps:
(§1)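 Viability measured as metabolically active cells via CellTiter-Glo luminescence following 48 hours of compound exposure, 11-point dilutions in confirmatory testing. 500-1,000 cells/well plated 5 hours before dosing; controls were DMSO and 2.3 µM bortezomib.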

Experiment [4] is described as follows: qHTS of pediatric cancer cell lines to identify multiple opportunities for drug repurposing: Primary screen for A673 cells (AID 1347092). Also: nearly all actives have a fitted effect of over 45% in size. An outline of the steps: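 48 h compound exposure, A673, 500-1,000 cells/well, 37 degrees C/5% CO2. MIPE: 11-point, 0.78 nM-46 µM; NPC: 8-point, 0.59 nM-46 µM (final). Readout CellTiter-Glo luminescence after 15 min RT.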

The nature of experiment [5]: qHTS of pediatric cancer cell lines to identify multiple opportunities for drug repurposing: Primary screen for SK-N-MC cells (AID 1347093). Also: potency is read from the fitted curve at half-maximal effect. Put shortly:
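Metabolically active cells were quantified by ATP-dependent luminescence (CellTiter-Glo, 15 min at room temperature) following 48 h treatment. Cells had been plated at 500-1,000 per well and settled for 5 h beforehand.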

Experiment [6] in a line: qHTS of pediatric cancer cell lines to identify multiple opportunities for drug repurposing: Primary screen for BT-37 cells (AID 1347094). Also: series mostly up to about 57 µM. An outline of the steps: (§2)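 500-1,000 cells/well; 5 h pre-incubation 37 °C/5% CO2; compound pinned; 48 h; CellTiter-Glo, 15 min RT; luminescence. MIPE 11-pt from 0.78 nM, NPC 8-pt from 0.59 nM final. Bortezomib 2.3 µM final as positive control.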

Experiment [7] in a line: qHTS of pediatric cancer cell lines to identify multiple opportunities for drug repurposing: Primary screen for NB-EBc1 cells (AID 1347095). Put shortly: as §2
Experiment [8] in a line: qHTS of pediatric cancer cell lines to identify multiple opportunities for drug repurposing: Primary screen for U-2 OS cells (AID 1347096). Also: nearly all actives have a fitted effect of over 50% in size. An outline of the steps:
(§3)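 Viability after 48 h compound treatment at 37C, 500-1,000 cells/well, read as ATP luminescence with CellTiter-Glo. Primary screens used 11-point (MIPE, 0.78 nM-46 µM) or 8-point (NPC, 0.59 nM-46 µM) final concentrations; follow-up screens used 11-point dilutions.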

Experiment [9] is described as follows: qHTS of pediatric cancer cell lines to identify multiple opportunities for drug repurposing: Primary screen for Saos-2 cells (AID 1347097). Also: nearly all actives have a fitted effect of over 40% in size. Put shortly:
as §2

Experiment [10] in a line: qHTS of pediatric cancer cell lines to identify multiple opportunities for drug repurposing: Primary screen for NB1643 cells (AID 1347099). Also: nearly all actives have a fitted effect of over 50% in size. Also: potency is read from the fitted curve at half-maximal effect. An outline of the steps:
as §2

The nature of experiment [11]: qHTS of pediatric cancer cell lines to identify multiple opportunities for drug repurposing: Primary screen for LAN-5 cells (AID 1347100). Put shortly: as §3
Experiment [12] in a line: qHTS of pediatric cancer cell lines to identify multiple opportunities for drug repurposing: Primary screen for BT-12 cells (AID 1347101). Also: nearly all actives have a fitted effect of over 25% in size. Also: potency is read from the fitted curve at half-maximal effect. An outline of the steps:
(§4)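 Cells (500-1,000/well) rested 5 h, then received compounds for 48 h; metabolically active cells were measured by CellTiter-Glo luminescence. Final concentrations spanned up to 46 µM (MIPE, 11-point) or 0.59 nM-46 µM (NPC, 8-point) in primary screens, 11-point in follow-ups.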

Experiment [13] in a line: qHTS of pediatric cancer cell lines to identify multiple opportunities for drug repurposing: Primary screen for Rh18 cells (AID 1347102). Also: nearly all actives have a fitted effect of over 65% in size. An outline of the steps: as §3
Experiment [14] is described as follows: qHTS of pediatric cancer cell lines to identify multiple opportunities for drug repurposing: Primary screen for SK-N-SH cells (AID 1347098).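 Also: DMSO served as neutral control and bortezomib at 2.3 µM as positive control; nearly all actives have a fitted effect of over 65% in size.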 An outline of the steps: as §4
Experiment [15] can be described thus: qHTS of pediatric cancer cell lines to identify multiple opportunities for drug repurposing: Primary screen for DAOY cells (AID 1347090). Also: series mostly up to about 46 µM; nearly all actives have a fitted effect of over 55% in size. Put shortly: as §1
A short description of experiment [16]: qHTS of pediatric cancer cell lines to identify multiple opportunities for drug repurposing: Primary screen for OHS-50 cells (AID 1347103). Also: nearly all actives have a fitted effect of over 40% in size. An outline of the steps: as §4

In the case of `C1N2CN3CN1CN(C2)C3`, the Potency entry in [1], in experiment [2], in experiment [3], in experiment [4], in [5] and in experiment [6] was “inactive” in each case. The Potency entry in [7], in experiment [8], in experiment [9], in [10], in experiment [11] and in experiment [12] was “inactive” each time. In addition, the Potency result in experiment [13] is “inactive”.
For `C/C=C(/C(=C/C)c1ccc(OC(C)=O)cc1)c1ccc(OC(C)=O)cc1`, the Potency entry in experiment [1], in [2], in [6], in experiment [8], in experiment [14] and in [12] was “inactive” throughout. Moreover, the Potency in experiment [5] is 5.31 µM (active).
For the compound `CCOc1ncc(F)c(=O)[nH]1`, the Potency entry in experiment [1], in experiment [15], in experiment [3], in experiment [4], in experiment [5] and in experiment [6] was “inactive” throughout. Moreover, the Potency result in experiment [7], in [8], in [9], in experiment [14], in experiment [10] and in experiment [11] was “inactive” in each case. Besides, the Potency result in experiment [12] and in [13] was “inactive” throughout.
In the case of `CCCN(CCC)C(=O)C(CCC(=O)OCCCN1CCN(CCOC(=O)Cc2c(C)n(C(=O)c3ccc(Cl)cc3)c3ccc(OC)cc23)CC1)NC(=O)c1ccccc1` (configuration not stated), the Potency result in experiment [1], in experiment [2], in experiment [8], in experiment [10] and in [12] was “inactive” each time. Moreover, the Potency in experiment [3] was 18.8 µM (active).
As for `CCOC(=O)c1cc(=O)c2c(OCC(COc3cccc4oc(C(=O)OCC)cc(=O)c34)OC(=O)[C@@H](N)CCCCN)cccc2o1`, the Potency entry in experiment [1], in experiment [2], in [3], in experiment [4], in experiment [6] and in experiment [7] was “inactive” throughout. Further, the Potency result in experiment [8], in experiment [9], in experiment [14], in [10], in [12] and in experiment [13] was “inactive” each time. Moreover, in experiment [16], the Potency result was “inactive”.
Consider `COc1ccc2c(c1)c(CC(=O)OC/C=C(\C)CC/C=C(\C)CCC=C(C)C)c(C)n2C(=O)c1ccc(Cl)cc1`, for which the Potency entry in [1], in experiment [2], in experiment [3], in [4], in experiment [5] and in [6] was “inactive” throughout. Also, the Potency result in [8], in experiment [9], in experiment [14], in [10], in experiment [11] and in [12] was “inactive” in each case. In addition, the Potency entry in experiment [13] and in experiment [16] was “inactive” each time.
Regarding `O=C(O)C(=O)Nc1cccc(-c2nn[nH]n2)c1`, the Potency entry in [1], in experiment [15], in experiment [3], in experiment [4], in experiment [5] and in experiment [6] was “inactive” throughout. Besides, the Potency result in experiment [7], in experiment [8], in experiment [9], in experiment [14], in [10] and in [11] was “inactive” throughout. Besides, the Potency result in [12] and in experiment [13] was “inactive” throughout.
In the case of `CC(=O)OCC[N+](C)(C)C`, the Potency result in [1], in experiment [2], in experiment [3], in experiment [6], in experiment [7] and in experiment [8] was “inactive” in each case. For the same compound, the Potency result in experiment [9], in experiment [14], in [10], in experiment [11], in [12] and in [13] was “inactive” in each case. Moreover, the Potency result in experiment [16] is “inactive”.
Turning to `COC(=O)c1cc(S(N)(=O)=O)ccc1OC`, the Potency result in experiment [1], in experiment [2], in experiment [3], in experiment [4], in [5] and in experiment [6] was “inactive” in each case. Further, the Potency entry in experiment [8], in experiment [9], in experiment [14], in experiment [10], in experiment [11] and in experiment [12] was “inactive” in each case. Further, the Potency result in experiment [13] and in experiment [16] was “inactive” each time.
Regarding `O=C(CCCCC(=O)Nc1c(I)cc(I)c(C(=O)O)c1I)Nc1c(I)cc(I)c(C(=O)O)c1I`, the Potency entry in experiment [1], in [2], in experiment [3], in [5], in [6] and in experiment [7] was “inactive” in each case. Also, the Potency result in experiment [8], in experiment [9], in [14], in [10], in [11] and in experiment [12] was “inactive” throughout. Further, the Potency result in [13] and in experiment [16] was “inactive” throughout.
In the case of `COc1cc(C=O)ccc1O`, the Potency entry in experiment [1], in experiment [2], in experiment [3], in [4], in [5] and in experiment [6] was “inactive” in each case. Moreover, the Potency entry in experiment [7], in [8], in [9], in experiment [14], in [10] and in experiment [12] was “inactive” each time. For the same compound, the Potency entry in [13] and in [16] was “inactive” throughout.
As to `Cc1ccc(C(=O)Oc2ccc(C(O)CNC(C)(C)C)cc2OC(=O)c2ccc(C)cc2)cc1` (configuration not stated), the Potency result in experiment [1], in experiment [2], in [3], in experiment [6], in [7] and in experiment [9] was “inactive” each time. Moreover, the Potency result in experiment [14] and in [13] was “inactive” throughout. The Potency in experiment [5] was 0.001 µM (active); in experiment [10], 0.001 µM (active); in experiment [12], 6.17 µM (active).
In the case of `CC1(C)O[C@@H]2C[C@H]3[C@@H]4CCC5=CC(=O)C=C[C@]5(C)[C@@]4(F)[C@@H](O)C[C@]3(C)[C@]2(C(=O)CO)O1`, the Potency result in [1], in experiment [2], in experiment [3], in experiment [4], in experiment [5] and in experiment [6] was “inactive” each time. Further, the Potency result in [7], in experiment [8], in [9], in [14], in [11] and in experiment [12] was “inactive” throughout. Besides, the Potency result in experiment [13] is “inactive”.
`CCOC(=O)N1CCC(n2c(=O)[nH]c3cc(Cl)ccc32)CC1`: the Potency entry in [1], in experiment [2], in experiment [3], in experiment [14], in experiment [10] and in experiment [11] was “inactive” throughout. In addition, the Potency result in [13] is “inactive”.
Consider `COc1cc(C(=O)OC(COCCC(C)C)CN2CCOCC2)cc(OC)c1OC` (configuration not stated), for which the Potency entry in [1], in [2], in experiment [3], in experiment [5], in experiment [6] and in experiment [7] was “inactive” in each case. Besides, the Potency entry in experiment [8], in experiment [9], in [10], in experiment [11], in experiment [12] and in [13] was “inactive” in each case. Moreover, the Potency entry in experiment [16] was “inactive”.
Take `Cc1oc(-c2ccccc2)nc1CCC(=O)c1ccc(CC2SC(=O)NC2=O)cc1` (configuration not stated): the Potency result in [1], in [2], in experiment [3], in experiment [4], in [6] and in [7] was “inactive” each time. Also, the Potency entry in [14], in [10] and in [13] was “inactive” each time.
For `CCCCCCOC(=O)NC(=N)c1ccc(NCc2nc3cc(C(=O)N(CCC(=O)OCC)c4ccccn4)ccc3n2C)cc1`, the Potency result in experiment [1], in [15], in [8], in experiment [10] and in experiment [13] was “inactive” each time. In experiment [3], the Potency is 21.1 µM (active).
Turning to `O=C1[C@@H]2[C@H]3CC[C@H](C3)[C@@H]2C(=O)N1CCCCN1CCN(c2ncccn2)CC1`, the Potency entry in [1], in experiment [15], in experiment [3], in experiment [5], in experiment [6] and in experiment [7] was “inactive” in each case. Further, the Potency entry in [8], in experiment [9], in experiment [10], in [11], in experiment [12] and in [13] was “inactive” in each case. Besides, in experiment [16], the Potency entry is “inactive”.
In the case of `O=C(CCCl)NCc1ccccc1`, the Potency result in experiment [1], in experiment [15], in [3], in [4], in experiment [5] and in experiment [6] was “inactive” in each case. In addition, the Potency entry in [7], in [8], in experiment [9], in [14], in experiment [10] and in experiment [12] was “inactive” each time. The Potency result in [13] and in experiment [16] was “inactive” throughout.
